# From PubChem BioAssay AID463213 (Sanford-Burnham Center for Chemical Genomics, 2010)
# The whole screen tested about 7,400 compounds, of which about 4,100 (55%) were called active. So high a share suggests a set chosen from earlier hits. These entries were drawn from the full list. A number with no mark means an inactive call.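 How the source made its calls: active means inhibition of yeast growth at or above a set limit in either of two repeat tests at 20 µM; inactive means the rest.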
# Test: growth inhibitors of tim10-1 mutant yeast, confirmation, single concentration, luminescence, S. cerevisiae (AID 463213);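 further: tim10-1 mutant grown at permissive 25 °C to find synthetic lethal compounds; 0% = DMSO yeast wells and 100% = medium wells without yeast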
# Details: S. cerevisiae tim10-1 ts strain growth, BacTiter-Glo, 24 h; at 20 µM; hits give high values
row,Compound,inhibition
1,O=C1/C(=C\c2ccccc2Cl)SC(=S)N1CCC(=O)N1CCCc2ccccc21,27.6%
2,CC1(C)CCSC(/C=C/c2ccccc2)=N1,49.4% (active)
3,COc1ccc2c(c1)c(C(=O)N/N=C/c1cccs1)c(C)n2C,28.8%
4,CCOC(=O)c1c(CN2CCOCC2)n(-c2ccccc2)c2ccc(O)cc12,22.6%
5,Cc1ccc(/C(N)=N/OC(=O)COc2ccc(Cl)c(C)c2)cc1,29.1%
6,COc1ccc(C(=O)Nc2ccc(-n3nncc3C(C)(C)C)cc2)cc1,38.6% (active)
7,Clc1ccc(Nc2ccc3ccccc3n2)cc1,50.6% (active)
8,N/C(Cc1ccc([N+](=O)[O-])cc1)=N\OC(=O)C1CCCCC1,79.8% (active)
9,CCc1nc2ccc(C(=O)N3CCN(c4cccc(Cl)c4)CC3)cc2nc1CC,24.6%
10,COc1ccccc1N1CCN(C(=O)c2cc(=O)c3cc(C)cc(C)c3o2)CC1,24.9%
11,COc1ccc2c(c1)C(NS(=O)(=O)OCC(Cl)(Cl)Cl)CCC2 (stereo unspecified),27.9% (active)
12,CC1=CC(C)(C)Nc2ccc(OC(=O)CN3C(=O)C4CCCCC4C3=O)cc21 (stereo unspecified),22.8%
13,O=[N+]([O-])c1ccc(N2CCN(c3ccc(O)cc3)CC2)c(Cl)c1,30.2%
14,Cc1ccc(-c2cn3cc(C)ccc3n2)cc1,43.9% (active)
15,O=C(/C=C/c1ccc(Cl)cc1Cl)NCc1ccco1,34.4% (active)
16,ONC(=Nc1ccc(Cl)cc1)c1ccccc1Cl,31.5% (active)
17,O=C1CSC(=S)N1c1ccc(Cl)c(Cl)c1,34.4% (active)
18,O=C1[C@@H](c2ccccc2)[C@@H](c2ccccc2)N1c1cccnc1,66.5% (active)
19,COc1ccc(C(C[N+](=O)[O-])n2nc(C)cc2C)cc1 (stereo unspecified),38.1% (active)
20,Fc1ccc(/C=N/Nc2nc(-c3cccnc3)nc3ccccc23)cc1,33.9% (active)
21,Cc1cc(N=Nc2ccc3ccccc3c2)ccc1O,36.4% (active)

row,Compound,inhibition
1,COc1ccc(OC)c2sc(NC(=O)C3COc4ccccc4O3)nc12 (stereo unspecified),23.6%
2,Cc1cc(Br)ccc1NC(=O)c1sc2ncn(CC(=O)N3CCN(c4ccccn4)CC3)c(=O)c2c1C,-10.2%
3,CC(=O)Oc1ccc2c(c1)C(=O)c1ccccc1C2=O,31.1% (active)
4,O=C(Nc1ccccc1Cl)/C(Cl)=C(\Cl)S(=O)c1ccccc1 (stereo unspecified),55% (active)
5,CN(C(=O)CC(NC(=O)c1ccccc1)(c1ccccc1)c1ccccc1)c1ccccc1,31.1% (active)
6,Cc1cc(C)n(-c2nc(SCC(=O)N3CCCC3)c3c4c(sc3n2)CCCC4)n1,40.1% (active)
7,O=C(CC(O)(C(F)(F)F)C(F)(F)F)Nc1ccc(Cl)c(Cl)c1,88.2% (active)
8,Cn1c(CCCOc2ccc(Cl)cc2Cl)n[nH]c1=S,17.5%
9,CCC(=O)N1CCc2cc(S(=O)(=O)NC(C(=O)N3CCc4ccccc4C3)C(C)C)ccc21 (stereo unspecified),22.2%
10,CCOC(=O)C1Sc2[nH]c(=O)sc2C(c2ccc(Cl)cc2)C1C(=O)OCC (stereo unspecified),33.5% (active)
11,CC1CCc2sc3nc(N4CCN(CCO)CC4)n4ncnc4c3c2C1 (stereo unspecified),27.2%
12,FC(F)(F)Oc1ccc(NC(=S)NCc2ccccc2)cc1,47% (active)
13,O=C(Nc1nnc(SCc2c(Cl)cccc2Cl)s1)C1CCCO1 (stereo unspecified),37% (active)
14,COc1cc(N=Cc2c(O)[nH]c3ccccc23)cc(OC)c1OC,20.7%
15,CCSC1=C(C#N)C(=O)n2c1cc1c2CCCC1,52.3% (active)
16,Cc1nc(-c2ccc(Cl)cc2)sc1C(=O)CBr,55.2% (active)
17,CCOC(=O)c1ccc(NC(=O)c2nc[nH]c2C(=O)NCc2ccccc2)cc1,41.4% (active)
18,CC(=O)Cc1nsc(NC(=O)c2csc3c2CCCC3)n1,29.6%
19,COc1ccc(-c2cc(C3CCN(c4ncccc4[N+](=O)[O-])CC3)[nH]n2)cc1,30.2%
20,Cc1ccccc1OCC(=O)Nc1ccc(N2CCN(C(=O)C(C)C)CC2)c(Cl)c1,66.9% (active)
